Results on 13 compounds are retold here after PubChem BioAssay (NCATS).

Inconclusive results are not listed. Unmarked numbers belong to inactive results. Activity calls are given as the source filed them. Calls follow the shape of the dose curve; as a rule, active = well fitted curve in the direction sought with a large enough effect; inconclusive = small, poorly fitted or top-dose-only effect, or another doubt; inactive = no such curve, though single readings can be large; an effect the other way counts as inactive or inconclusive.

One assay deals with HACAT. Kind of assay: qHTS assay to identify novel small-molecules to repurpose for Merkel cell carcinoma treatment (AID 1296009). Also: nearly all actives have a fitted effect of over 60% in size. Particulars: MCC and control cell lines, CellTiter-Glo viability, 72 h; at 44.8 µM (top of the series) unless noted. An outline of the steps:
(§1)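 Cell viability measured by CellTiter-Glo following 72 hr compound treatment at 37 degree celsius, with NPC and MIPE libraries tested in 8- and 11-point concentration series.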

Another assay relates to NIH3T3. The assay is described as above. The following applies: MCC and control cell lines, CellTiter-Glo viability, 72 h; at 44.8 µM (top of the series) unless noted. An outline of the steps:
as §1

A further assay concerns C33A. Kind of assay: Primary qHTS to identify gynecologic anti-cancer compounds using libraries of approved drugs and bioactive compounds (AID 1345084). Also: nearly all actives have a fitted effect of over 55% in size. Also: potency is read from the fitted curve at half-maximal effect. As to activity change, negative = cytotoxicity: % is scaled to controls: 0 for no effect and ±100 for the full control effect. Particulars: Gynecologic cancer cell panel viability, ATPlite luminescence, 48 h; series mostly up to 57.5 µM. The procedure, abridged:
(§2)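 Cells, 1,000 per well, were allowed to settle for 16 h at 37 C before compound addition. Five concentrations were tested for 48 h, and viability was read by ATPlite luminescence after 15 min at room temperature.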
For orientation: Quantitative high-throughput screening tests each substance at several concentrations.

For a further assay, the system named is CAOV3. The description is as above. The following applies: Gynecologic cancer cell panel viability, ATPlite luminescence, 48 h; series mostly up to 57.5 µM. An outline of the steps:
as §2
In general terms: Cellular ATP, detected with luciferase, serves as a proxy for viable cell number.

Another assay has as its system CASKI. Described as above. Particulars: Gynecologic cancer cell panel viability, ATPlite luminescence, 48 h; series mostly up to 57.5 µM. An outline of the steps: as §2
In a further assay the test system is Es-2. The assay is described as above. The following applies: Gynecologic cancer cell panel viability, ATPlite luminescence, 48 h; series mostly up to 57.5 µM. The procedure, abridged: as §2
The next assay deals with HeLa. The description is as above. The following applies: Gynecologic cancer cell panel viability, ATPlite luminescence, 48 h; series mostly up to 57.5 µM. The procedure, abridged: as §2
The test system of the next assay is JEG-3. The description is as above. The following applies: Gynecologic cancer cell panel viability, ATPlite luminescence, 48 h; series mostly up to 57.5 µM. The procedure, abridged: as §2
A further assay deals with OV90. The assay is described as above. The following applies: Gynecologic cancer cell panel viability, ATPlite luminescence, 48 h; series mostly up to 57.5 µM. The procedure, abridged:
as §2

The test system of another assay is PA-1. Described as above. The following applies: Gynecologic cancer cell panel viability, ATPlite luminescence, 48 h; series mostly up to 57.5 µM. The procedure, abridged:
as §2

A further assay concerns Tov-21-G. The assay is described as above. Particulars: Gynecologic cancer cell panel viability, ATPlite luminescence, 48 h; series mostly up to 57.5 µM. An outline of the steps: as §2
For the next assay, the system named is Tov112D. Described as above. The following applies: Gynecologic cancer cell panel viability, ATPlite luminescence, 48 h; series mostly up to 57.5 µM. An outline of the steps: as §2
A further assay relates to Hek293T. The assay is described as above. The following applies: Gynecologic cancer cell panel viability, ATPlite luminescence, 48 h, control line for the selectivity index; series mostly up to 57.5 µM. The procedure, abridged:
as §2

For the next assay, the system named is SKOV3. The description is as above. Particulars: Gynecologic cancer cell panel viability, ATPlite luminescence, 48 h; series mostly up to 57.5 µM. The procedure, abridged:
as §2

`O=c1[nH]ccc2nc(-c3ccc(CN4CCC(c5nc(-c6ccccn6)n[nH]5)CC4)cc3)c(-c3ccccc3)cc12`: the compound was classed as inactive in the assay with HACAT, with NIH3T3 and with CASKI. Besides, the Potency result in the assay on C33A, in the assay on CAOV3, in the assay with Es-2, with HeLa, in the assay on JEG-3 and with OV90 was “inactive” throughout. For the same compound, the Potency entry in the assay on PA-1, in the assay with Tov-21-G and in the assay on Tov112D was “inactive” throughout.
For `COc1cc(O)c2c(c1Cl)CC(C)OC2=O` (stereo unspecified), the outcome in the assay with HACAT, in the assay with NIH3T3 and with CASKI was inactive. In addition, the Potency result with C33A, in the assay with CAOV3, in the assay with Es-2, in the assay with HeLa, in the assay on Hek293T and in the assay on JEG-3 was “inactive” each time. Moreover, the Potency result with OV90, with PA-1, in the assay on Tov-21-G and with Tov112D was “inactive” each time.
For `C/C1=C\CC[C@]2(C)O[C@H]2C(=O)c2c(C)coc2C1`, the outcome in the assay on HACAT, with NIH3T3 and with CASKI was inactive. Further, the Potency in the assay with C33A was 7.94 µM (active); with CAOV3, 15.8 µM (active); in the assay with Es-2, 11.2 µM (active); in the assay with HeLa, 7.94 µM (active); with Hek293T, 10 µM (active); in the assay on PA-1, 10 µM (active). Besides, the Potency in the assay on SKOV3 is 7.94 µM (active); with Tov-21-G it was 8.91 µM (active); in the assay on Tov112D, 4.47 µM (active). The Potency entry with OV90 is “inactive”.
With `COc1cc(C(CO)C(OC2OC(CO)C(O)C(O)C2O)c2ccc(O)c(OC)c2)ccc1O` (stereo unspecified), the outcome in the assay with HACAT and with NIH3T3 was “inactive [at 17.4 µM]” throughout. For the same compound, the Potency entry with C33A, in the assay with CAOV3, with Es-2, with HeLa, in the assay with Hek293T and in the assay with JEG-3 was “inactive” each time. In addition, the Potency entry with OV90, in the assay on SKOV3, in the assay with Tov-21-G and in the assay with Tov112D was “inactive” throughout. Further, in the assay with CASKI, the outcome was inactive.
`CC(=O)NC1CC(=O)C23C(=O)NC(Cc4c[nH]c5ccccc45)C2C(C)=C(C)C(O)C3/C=C/CC(C)/C=C(/C)C(O)C1O` (stereo unspecified): the outcome in the assay with HACAT and with NIH3T3 was “inactive [at 17.4 µM]” each time. The Potency result in the assay on C33A, in the assay with Es-2, in the assay with HeLa, in the assay on Hek293T, in the assay on JEG-3 and with OV90 was “inactive” in each case. Also, the Potency result in the assay on PA-1, in the assay with SKOV3, in the assay on Tov-21-G and in the assay with Tov112D was “inactive” throughout. The outcome in the assay on CASKI was inactive.
In the case of `CC(C)c1ccc2c(c1)C(O)CC1C(C)(C(=O)O)CCCC21C` (stereo unspecified), the compound was classed as inactive in the assay on HACAT and in the assay with CASKI. Also, the Potency result with C33A, in the assay on CAOV3, in the assay on Es-2, in the assay on HeLa, with Hek293T and in the assay with JEG-3 was “inactive” throughout. Also, the Potency entry with OV90, in the assay with PA-1, in the assay with SKOV3, in the assay on Tov-21-G and in the assay with Tov112D was “inactive” in each case.
Take `CC1=CC(=O)C2C(C)(C)CCC[C@]2(C)[C@H]1CC[C@H](C)CC(=O)O` (stereo partly specified): the call with HACAT, with NIH3T3 and with CASKI was inactive. In addition, the Potency result in the assay with C33A, in the assay with Es-2, in the assay on HeLa, in the assay with Hek293T, in the assay with JEG-3 and in the assay with OV90 was “inactive” in each case. Besides, the Potency result in the assay with PA-1, with SKOV3, in the assay with Tov-21-G and in the assay on Tov112D was “inactive” in each case.
As for `C/C(=C\CCC(C)(C)O)CCO[C@@H]1O[C@H](CO[C@@H]2O[C@@H](C)[C@H](O)[C@@H](O)[C@H]2O)[C@@H](O)[C@H](O)[C@H]1O`, the outcome with HACAT and in the assay with NIH3T3 was “inactive [at 17.4 µM]” in each case. The Potency entry in the assay with CAOV3, in the assay on Es-2, in the assay with HeLa, in the assay with Hek293T, in the assay with JEG-3 and with OV90 was “inactive” in each case. Moreover, the Potency entry in the assay on PA-1, in the assay on Tov-21-G and in the assay with Tov112D was “inactive” in each case. Further, in the assay on CASKI, the compound was classed as inactive.
For `CNc1nc(Nc2cn(C(C)(C)C#N)nc2C)ncc1C(F)(F)F`, the compound was classed as inactive with HACAT and with CASKI. Also, the Potency entry with C33A, in the assay on CAOV3, in the assay with Es-2, with HeLa, in the assay with Hek293T and with JEG-3 was “inactive” in each case. Besides, the Potency entry with OV90, in the assay on PA-1, in the assay on SKOV3, in the assay with Tov-21-G and with Tov112D was “inactive” throughout.
For `C=C1CC[C@H]2[C@@](C)(CCC(OC3OC(CO)C(O)C(O)C3O)[C@@]2(C)CO)C1C(=O)CC1=CCOC1=O` (stereo partly specified), the outcome in the assay on HACAT and in the assay on NIH3T3 was “inactive [at 17.4 µM]” throughout. Besides, the Potency entry in the assay on C33A, in the assay on Es-2, in the assay on HeLa, in the assay with Hek293T, in the assay with JEG-3 and in the assay with OV90 was “inactive” each time. Further, the Potency entry with PA-1, in the assay with Tov-21-G and in the assay with Tov112D was “inactive” each time. In addition, the result with CASKI was inactive.
As to `CC1(C)CC[C@]2(C(=O)O[C@@H]3O[C@H](CO)[C@@H](O)[C@H](O)[C@H]3O)CC[C@]3(C)C(=CCC4[C@@]5(C)CC[C@H](OC6OC(C(=O)O)C(OC7OC(CO)C(O)C(O)C7O)C(O)C6O)C(C)(C)C5CC[C@]43C)C2C1` (stereo partly specified), the outcome in the assay with HACAT and in the assay with NIH3T3 was “inactive [at 9.27 µM]” throughout. The activity change, negative = cytotoxicity was 1.52% [at 11.6 µM] with C33A; 15.2% [at 11.6 µM] in the assay with CASKI; 1.85% [at 11.6 µM] with Es-2; 2.77% [at 11.6 µM] in the assay on HeLa; 10.4% [at 11.6 µM] in the assay with Hek293T; 9.79% [at 11.6 µM] with JEG-3. Besides, the activity change, negative = cytotoxicity with OV90 was 8.01% [at 11.6 µM]; in the assay with PA-1, 3.63% [at 11.6 µM]; with SKOV3 it was 0% [at 11.6 µM]; in the assay with Tov-21-G, 2.32% [at 11.6 µM]; in the assay with Tov112D, 1.83% [at 11.6 µM].
In the case of `COc1cccc(CN(C(=O)CC(C)(C)C)C2CC(C(=O)N3CCNCC3)N(Cc3ccc4c(c3)OCO4)C2)c1` (stereo unspecified), the outcome in the assay with HACAT, in the assay on NIH3T3 and in the assay with CASKI was inactive. Also, the Potency result with C33A, in the assay on Es-2, in the assay with HeLa, with Hek293T, in the assay with JEG-3 and with OV90 was “inactive” each time. The Potency entry in the assay with PA-1, with SKOV3, in the assay on Tov-21-G and in the assay with Tov112D was “inactive” throughout.
`Cc1ccc([C@@H]2CC=C(C(=O)O)[C@H](c3ccc(C(C)(C)C)cc3)N2S(=O)(=O)c2ccc(C)cc2)cc1`: the compound was classed as inactive in the assay with HACAT, in the assay with NIH3T3 and in the assay with CASKI. Further, the Potency entry in the assay with C33A, with Es-2, in the assay on HeLa, in the assay on Hek293T, in the assay on JEG-3 and in the assay with OV90 was “inactive” in each case. In addition, the Potency result with PA-1, with SKOV3, in the assay with Tov-21-G and in the assay with Tov112D was “inactive” throughout.
